Compound activity: PubChem BioAssay, National Center for Advancing Translational Sciences (NCATS)
GALC G270D up = raises human GALC G270D mutant activity in cells. actives 0.1% (n = 45,000). Potency, µM (doses to about 57.5 µM), usual class: activators. 145M-Twi-hGALC-G270D cells, HMU-beta-Gal fluorescence, 48 h; note: nearly all actives have a fitted effect of over 65% in size
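qHTS, 1536-well; 145M-Twi-hGALC-G270D cells (WT line also made) in DMEM/F12 + 10% FBS; compound incubation on live cells; HMU-β-gal 0.1 mM final, pH 5.2, NaTC; carbonate stop; fluorescence increase = enhanced residual activity.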
GPR32 ag = agonists of human resolvin D1 receptor DRV1 (GPR32). O75388. CHO-K1 GPR32 beta-arrestin PathHunter luminescence, 90 min; zero percent set by DMSO-only wells. activation, % at 76.9 µM. actives 2.5% (n = 48,000). AID 1346428;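 active = activation of at least 60% and not above a set upper limit, about 1 call in 100 departs from these limits; inconclusive = activation of 40% to 60%, or above that upper limit; inactive = activation under 40%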
Target sequence (O75388 whole entry, looked up): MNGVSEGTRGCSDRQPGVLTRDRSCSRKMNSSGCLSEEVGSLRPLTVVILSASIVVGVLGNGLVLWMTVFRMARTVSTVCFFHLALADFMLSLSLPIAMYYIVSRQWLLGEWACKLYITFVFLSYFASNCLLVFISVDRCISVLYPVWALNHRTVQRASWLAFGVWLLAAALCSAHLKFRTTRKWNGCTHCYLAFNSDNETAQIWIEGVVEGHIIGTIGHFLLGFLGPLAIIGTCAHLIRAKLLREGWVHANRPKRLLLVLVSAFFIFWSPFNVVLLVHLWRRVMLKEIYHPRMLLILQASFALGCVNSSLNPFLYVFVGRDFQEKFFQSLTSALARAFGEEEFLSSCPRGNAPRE
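Cells are plated overnight, treated with compounds in DMSO for 90 minutes at 37 °C, and developed with PathHunter detection reagent for 1 hour before luminescence is read; signal reflects beta-arrestin binding to GPR32 in engineered CHO-K1 cells.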
OvCa metastasis = ovarian cancer metastasis inhibition, 3D TME model | SKOV3ip1-GFP adhesion/invasion on 3D omental model, fluorescence | Potency, µM (doses to about 45.8 µM), actives largely listed as inhibitors | actives 0.1% (n = 46,000); note: nearly all actives have a fitted effect of over 65% in size
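A 3D layer of primary human omental fibroblasts, mesothelial cells, fibronectin and collagen I, grown 48 hr, received SKOV3ip1-GFP cells in serum-free medium plus compounds at 0.36-46 umol/L. After 2 hr RT and 16 hr 37 C, fixed adherent GFP cells were counted; normalized to DMSO and tomatine.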
FH mod = Identification of activators of human fumarate hydratase by quantitative high-throughput screening. Fumarate hydratase, mitochondrial (Homo sapiens), P07954. FH coupled MDH/diaphorase resazurin fluorescence, 15 min. Potency, µM (titrated, usually from 79.9 µM), most hits filed as inhibitors. actives 0.22% (n = 54,000); note: the screen sought activators but most active calls are inhibition curves; nearly all actives have a fitted effect of over 45% in size
Numbers stand for hits; ! = not confirmed by another sample; [ ] = remark or other dose. This is a sample that favours compounds with a hit; in the whole collection about 2.9% have one here. Unless noted, calls come from the whole dose curve; as a rule, active = well fitted curve in the direction sought with a large enough effect; inconclusive = small, poorly fitted or top-dose-only effect, or another doubt; inactive = no such curve, though single readings can be large; an effect the other way counts as inactive or inconclusive.

What do the screens show for `Cc1ccc2c(CNCc3cccs3)c(C(=O)O)n(Cc3ccc(F)cc3)c2c1`?
GALC G270D up: inactive; GPR32 ag: 91.9; OvCa metastasis: inactive; FH mod: inconclusive

What do the screens show for `O=C(O)c1ccc2nc(-c3cc4cccc(O)c4oc3=O)[nH]c2c1`?
GALC G270D up: inactive; GPR32 ag: inactive; OvCa metastasis: inactive; FH mod: 22.4µM

How did COc1ccc(CCn2c(=O)c3ccccc3n(CC(=O)Nc3cccc(C)c3)c2=O)cc1OC do in these assays?
GALC G270D up: inactive; GPR32 ag: inactive; OvCa metastasis: inactive; FH mod: inactive

Results for COC(=O)C1=CO[C@@H](O[C@@H]2O[C@H](CO)[C@@H](O)[C@H](O)[C@H]2O)[C@@H]2C(CO)=CC[C@]12O ?
FH mod: inactive

How did CCCc1cc(C)[nH]c(=O)c1CNC(=O)c1cc(-c2ccnc(N3CCN(C)CC3)c2)cc2c1cnn2C(C)C do in these assays?
FH mod: inactive

Results for O=C(COc1ccccc1)NC1CC(=O)N(c2ccc3c(c2)OCCO3)C1 (configuration not stated) ?
GALC G270D up: inactive; GPR32 ag: inactive; OvCa metastasis: inactive; FH mod: inactive

Results for O=c1oc2c(CN3CCOCC3)c(O)ccc2cc1-c1ccccc1 ?
GALC G270D up: 25.1µM; GPR32 ag: inactive; OvCa metastasis: inactive; FH mod: inactive

Results for Cc1cc2c(c(=O)o1)C=C1CC[C@H]([C@H](C)Cn3cnc(=N)c4[nH]cnc43)C[C@@H]1O2 ?
FH mod: inactive

How did C=Cc1ccc(Cn2c(C(=O)O)c(CNCc3ccc(F)cc3)c3ccc(C)cc32)cc1 do in these assays?
GALC G270D up: inactive; GPR32 ag: 90.9; OvCa metastasis: inconclusive; FH mod: inactive

How did Cc1cc(N2CCN(C)CC2)nc2ccc(NC(=O)Nc3ccccc3Br)cc12 do in these assays?
GALC G270D up: inactive; GPR32 ag: 103.4; OvCa metastasis: inactive; FH mod: inactive

What do the screens show for `CCN(CCCNC(=O)c1cc2c(=O)n(C)c3ccccc3c2s1)Cc1ccccc1`?
GALC G270D up: inactive; GPR32 ag: inactive; OvCa metastasis: inactive; FH mod: inactive

What do the screens show for `COc1ccc2c(c1)O[C@H](O[C@@H]1O[C@H](CO)[C@@H](O)[C@H](O)[C@H]1O)C(=O)N2`?
FH mod: inactive

How did Cc1ccc2occ(CC(=O)Nc3nnc(C(C)C)s3)c2c1 do in these assays?
GALC G270D up: inactive; GPR32 ag: inactive; OvCa metastasis: inactive; FH mod: inactive

Results for Cc1cc(C)cc(NS(=O)(=O)c2ccc3[nH]cc(C(=O)NCCc4ccccc4)c(=O)c3c2)c1 ?
GALC G270D up: inactive; GPR32 ag: 78.8; OvCa metastasis: inactive; FH mod: inactive

Results for CCN(CCCNC(=O)c1cc2c(Cl)nc3ccccc3c2s1)Cc1ccccc1 ?
GALC G270D up: inactive; GPR32 ag: 95.3; OvCa metastasis: inactive; FH mod: inconclusive

Results for O=C(NCCCc1nc2ccccc2n1Cc1ccc(Cl)cc1Cl)c1ccco1 ?
GPR32 ag: 96.8; OvCa metastasis: inactive

How did CCc1ccc(NS(=O)(=O)c2ccc3[nH]cc(C(=O)NCCc4ccccc4)c(=O)c3c2)cc1 do in these assays?
GALC G270D up: inactive; GPR32 ag: inactive; OvCa metastasis: inactive; FH mod: inactive

Results for Cc1ccccc1-c1noc(CSc2nc3ccccc3[nH]2)n1 ?
GALC G270D up: inactive; GPR32 ag: inactive; OvCa metastasis: inactive; FH mod: inactive

How did COc1ccc(Cn2c(C(=O)O)c(CNCc3cccs3)c3ccc(C)cc32)cc1 do in these assays?
GALC G270D up: inactive; GPR32 ag: inconclusive; OvCa metastasis: inactive; FH mod: inactive

Results for O=C1NC(=O)/C(=C/c2ccc3nccc(-c4ccncc4)c3c2)S1 ?
FH mod: 31.6µM

What do the screens show for `CC(C)(C)CC(=O)OCC(=O)[C@@]1(O)CC[C@H]2[C@@H]3CCC4=CC(=O)C=C[C@]4(C)[C@H]3[C@@H](O)C[C@@]21C`?
GALC G270D up: inactive; GPR32 ag: 119.3; FH mod: inactive
